Screening data as filed in PubChem BioAssay.
Only some compounds are listed: those with a hit (about 1.8% of all), similar ones and a draw of the others.
PABP polyA inh = PABP-poly(A) binding inhibition; P11940; PABP-poly(A) RNA binding, fluorescence polarization; calls only at 35 µM; actives 1% (n = 290,000); AID 2014;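 also: calls also rest on retests at 20 µM and on dose response follow-up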
Target sequence (P11940 whole entry, looked up): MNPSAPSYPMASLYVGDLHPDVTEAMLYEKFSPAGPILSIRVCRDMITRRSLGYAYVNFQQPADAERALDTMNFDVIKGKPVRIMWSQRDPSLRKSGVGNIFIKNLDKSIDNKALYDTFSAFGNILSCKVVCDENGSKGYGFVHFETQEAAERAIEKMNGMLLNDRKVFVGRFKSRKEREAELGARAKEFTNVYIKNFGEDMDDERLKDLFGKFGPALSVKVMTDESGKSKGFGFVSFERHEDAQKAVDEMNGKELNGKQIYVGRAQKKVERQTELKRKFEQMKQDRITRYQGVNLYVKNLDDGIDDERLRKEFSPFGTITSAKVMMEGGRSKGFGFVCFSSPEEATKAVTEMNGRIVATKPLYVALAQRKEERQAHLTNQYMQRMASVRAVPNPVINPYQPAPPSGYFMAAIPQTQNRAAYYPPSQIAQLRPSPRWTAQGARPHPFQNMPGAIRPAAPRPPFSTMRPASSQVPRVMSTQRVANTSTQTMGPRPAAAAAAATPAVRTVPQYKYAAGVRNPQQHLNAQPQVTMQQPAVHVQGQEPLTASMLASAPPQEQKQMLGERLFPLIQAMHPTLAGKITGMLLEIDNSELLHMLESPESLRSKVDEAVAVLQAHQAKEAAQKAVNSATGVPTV
MEX-5 binding = C. elegans MEX-5 TCR-2 RNA binding activity | actives 0.38% (n = 300,000) | MEX-5/FITC-TCR2 RNA binding, fluorescence polarization; hits give low values | activity score (negative = inhibition of binding), % at 10 µM | Q9XUB2 | AID 1832;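 active = inhibition past about -25% in most replicates, and total fluorescence under double the plate's negative control median, limit read from the data; inconclusive = replicates evenly split on the limit, or fluorescence at least double controls; inactive = too little inhibition in most replicates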
EBV gp42 inh = EBV gp42 inhibition; Q1HVG2; actives 0.42% (n = 220,000); inhibition, % (tested at 21.74 µM); Fluorescence polarization binding assay, mP read-out; in the data active = inhibition above about 50%
MLLE-PAM2 inh = inhibitors of microRNA-mediated deadenylation, human PABP1 MLLE binding | AID 588489 | actives 0.36% (n = 360,000) | inhibition, % at 20 µM | GST-MLLE / FITC-PAM2 fluorescence polarization; in the data active = inhibition above about 35%, passing the limit was not always enough
eIF4H FP inh = inhibitors of RNA binding by human eIF4H; actives 0.94% (n = 290,000); Q15056; inhibition, % at 35 µM; AID 2012; eIF4H fluorescence polarization binding assay;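 also: calls also rest on retests at 20 µM and on dose response follow-up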
Each line names hits and unclear results; the compound was inactive in the other large screens; ! = not active in a repeat. Unless noted, no rule for the calls is given here.

COC1CC2C=C(C)C=CC=CC(=O)NC(c3ccccc3)CC=CCCC(O)CC(=O)C2=C1O (stereo not drawn)	none (no result: PABP polyA inh, MEX-5 binding, EBV gp42 inh, eIF4H FP inh)
CC(C)n1c(O)c(C=NCc2cccnc2)c(=O)[nH]c1=S	none
Fc1cccc(-c2ccc3c(c2)CN(c2cccc(Cl)c2)Cc2cnnn2-3)c1	none (no result: PABP polyA inh, MEX-5 binding, EBV gp42 inh, eIF4H FP inh)
COc1cccc(C)c1NC1=NCCO1	none (no result: PABP polyA inh, MEX-5 binding, EBV gp42 inh, eIF4H FP inh)
CC(C)(C)N1CC(C(=O)c2ccccc2)C1c1ccccc1 (stereo not drawn)	none (no result: PABP polyA inh, MEX-5 binding, EBV gp42 inh, eIF4H FP inh)
COc1ccc(C(=O)C2CCCN(Cc3cccc(C)n3)C2)c(OC)c1 (stereo not drawn)	PABP polyA inh active, eIF4H FP inh 91.5
CNc1cc(Cl)c2nonc2c1[N+](=O)[O-]	MLLE-PAM2 inh 40
Cc1ccc(-[n+]2c(Cc3nn(-c4ccccc4)c(C)[n+]3-c3ccc(C)cc3)nn(-c3ccccc3)c2C)cc1	none (no result: PABP polyA inh, MEX-5 binding, EBV gp42 inh, eIF4H FP inh)
CCOP(=O)(NC(C)C)Oc1ccc(SC)c(C)c1 (stereo not drawn)	none (no result: PABP polyA inh, MEX-5 binding, EBV gp42 inh, eIF4H FP inh)
COC(=O)C1=C(c2cccc(OCc3ccccc3)c2)C[C@@H]2CC[C@H]1N2C(=O)NCc1cc(C)oc1C(F)(F)F	none (no result: PABP polyA inh, MEX-5 binding, EBV gp42 inh, eIF4H FP inh)
Cc1cc(/C=C2/C(=O)NC(=O)N(c3ccccc3)C2=O)c(C)n1-c1ccc(F)cc1	none (no result: PABP polyA inh, EBV gp42 inh, eIF4H FP inh)
COc1cc2c(cc1OC)C(c1c(O)n(CCc3ccccc3)c(=S)[nH]c1=O)NCC2 (stereo not drawn)	PABP polyA inh active, eIF4H FP inh inconclusive (no result: MLLE-PAM2 inh)
O=C1NCN(c2ccccc2)C12CCN(C(c1ccnc3ccccc13)c1nnnn1C1CCCCC1)CC2 (stereo not drawn)	none (no result: PABP polyA inh, MEX-5 binding, EBV gp42 inh, eIF4H FP inh)
CNc1ccc2nc3ccccc3[n+](C)c2c1	PABP polyA inh inconclusive, MEX-5 binding -41.8, MLLE-PAM2 inh 86.4, eIF4H FP inh inconclusive (no result: EBV gp42 inh)
Cc1cc(N2CCCC2)ccc1C=C(C#N)C#N	MEX-5 binding inconclusive, EBV gp42 inh 84.6, eIF4H FP inh inconclusive
CN(C)C1C(=O)C(C(N)=O)=C(O)C2(O)C(=O)C3=C(O)c4c(O)cccc4C(C)(O)C3C(O)C12 (stereo not drawn)	PABP polyA inh active, eIF4H FP inh 99 (no result: EBV gp42 inh)
CCC(CO)NC(=O)C1C=C2c3cccc4[nH]cc(c34)CC2N(C)C1 (stereo not drawn)	PABP polyA inh inconclusive, eIF4H FP inh inconclusive
COC(=O)C1C=C2c3cccc4[nH]cc(c34)CC2N(C)C1 (stereo not drawn)	PABP polyA inh inconclusive, EBV gp42 inh 114, eIF4H FP inh inconclusive (no result: MEX-5 binding, MLLE-PAM2 inh)
Cc1nonc1OCCNCCNc1ccc([N+](=O)[O-])c2cccnc12	MEX-5 binding -27.0
COc1cc(O)c(C(=O)O)c(-c2cc(O)c(O)cc2C)c1	MEX-5 binding -62
O=C(N/N=C/c1c(O)n(-c2ccccc2)c(=S)[nH]c1=O)c1ccccc1	none
Cc1cc([N+](=O)[O-])c(Cl)cc1NC(=O)C(C)C	none
Cc1cccc(-n2c(O)c(/C=N/Nc3nc4c(c(=O)n(C)c(=O)n4C)n3C)c(=O)[nH]c2=S)c1	MEX-5 binding -47
CCC(C)n1c(O)c(C=Nc2cccc(C(F)(F)F)c2)c(=O)[nH]c1=S (stereo not drawn)	PABP polyA inh active, eIF4H FP inh 60
COc1cc(N2CCOCC2)ccc1C=C1C(=O)NC(=O)NC1=O	PABP polyA inh active, eIF4H FP inh 69.4
Cc1ccccc1-n1c(O)c(/C=N/Nc2nc3c(c(=O)n(C)c(=O)n3C)n2C)c(=O)[nH]c1=S	none
O=C(N/N=C/c1c(O)n(C2CC2)c(=S)[nH]c1=O)c1ccccc1O	MEX-5 binding -60
COc1cc(N2CCOCC2)ccc1/C=C1\C(=O)NC(=O)N(Cc2cccs2)C1=O	eIF4H FP inh inconclusive
Cc1ccc2cc(C=C(C#N)C#N)c(Cl)nc2c1	MEX-5 binding inconclusive, MLLE-PAM2 inh 53, eIF4H FP inh inconclusive
COC12c3ccccc3-c3ccccc3C1C(C(=O)O)C2C(=O)O (stereo not drawn)	none (no result: PABP polyA inh, MEX-5 binding, EBV gp42 inh, eIF4H FP inh)
O=c1[nH]c(=S)n(C2CC2)c(O)c1C=Nc1ccc2c(c1)OCO2	eIF4H FP inh 68
c1cncc(C2Nc3cccc4cccc(c34)N2)c1	PABP polyA inh active, eIF4H FP inh 92.4
Cn1cc(/C=C2\C(=O)NC(=O)N(c3ccccc3)C2=O)c2ccccc21	PABP polyA inh inconclusive, MEX-5 binding -82.5, eIF4H FP inh inconclusive (no result: EBV gp42 inh)
COc1ccc(P2(=O)Nc3ccccc3N2)cc1	MEX-5 binding -36
O=C1NCN(c2ccccc2)C12CCN(C(c1cccc3ccccc13)c1nnnn1C1CCCCC1)CC2 (stereo not drawn)	none (no result: PABP polyA inh, MEX-5 binding, EBV gp42 inh, eIF4H FP inh)
COc1ccc2c(c1)NP(=S)(c1ccccc1)N2C (stereo not drawn)	none (no result: PABP polyA inh, MEX-5 binding, EBV gp42 inh, eIF4H FP inh)
